Results taken from PubChem BioAssay.
Activity calls are given as the source filed them. Unless noted, the rule behind the calls is not given here.

Experiments:
[1] = system: XIP peptide (Xip251-270) binding; experiment: XIP fragment 251-270 binding compounds – biochemical, small-molecule microarray, fluorescence 635/667 nm, 0.1 µg/mL protein, primary screen (AID 1182); details: fluorescent protein binding, 635 nm, higher = more signal, called active from +8 up or from −8 down
XIP peptide (Xip251-270) = experiment: compounds binding XIP fragment 251-270 – biochemical, small-molecule microarray, fluorescence 635/667 nm, 0.5 µg/mL protein, primary screen (AID 1183); details: fluorescence 635 nm, higher = more signal
[2] = blood-stage malaria parasite viability loss – strain 3D7, DAPI fluorescence, 100 nL, primary screen (AID 1184);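 note: parasites grown inside human red blood cells in medium with human serum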; details: P. falciparum 3D7 growth, 3 d, higher = more signal
[3] = target: Homeobox protein Hox-A13 (Mus musculus) (UniProt Q62424); experiment: disruptors of Hoxa13 oligonucleotide interaction – biochemical, fluorescence polarization, labeled oligonucleotide, primary screen (AID 1185); details: Hoxa13:DNA binding, 15 min, higher = more signal, called active from +8 up or from −8 down
[4] = blockers of DNA damage checkpoint Chk1 activation – imaging, HeLa, hydroxyurea, phospho-Chk1 antibody, percent positive cells, primary screen (AID 1186); details: hydroxyurea-induced phospho-Chk1 immunofluorescence imaging, higher = more signal
[5] = blockers of DNA damage checkpoint Chk1 activation – imaging, HeLa, hydroxyurea, phospho-Chk1 nuclear intensity, primary screen (AID 1187); details: hydroxyurea-induced phospho-Chk1 immunofluorescence imaging, higher = more signal

Chain of Homeobox protein Hox-A13 (Mus musculus) (Q62424 whole entry, looked up): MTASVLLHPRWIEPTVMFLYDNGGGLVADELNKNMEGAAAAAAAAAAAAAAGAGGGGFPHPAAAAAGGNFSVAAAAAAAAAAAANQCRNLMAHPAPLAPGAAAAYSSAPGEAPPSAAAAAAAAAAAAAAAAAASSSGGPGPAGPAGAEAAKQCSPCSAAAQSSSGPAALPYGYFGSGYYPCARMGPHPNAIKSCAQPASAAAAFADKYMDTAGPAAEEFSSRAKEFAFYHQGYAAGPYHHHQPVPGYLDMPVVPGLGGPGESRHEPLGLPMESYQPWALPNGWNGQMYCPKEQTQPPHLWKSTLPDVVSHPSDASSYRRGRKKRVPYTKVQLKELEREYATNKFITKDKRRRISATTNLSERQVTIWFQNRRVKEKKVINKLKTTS

| SMILES | composite z-score [1] | composite z-score (XIP peptide (Xip251-270)) | z-score [2] | z-score [3] | z-score [4] | z-score [5] |
| --- | --- | --- | --- | --- | --- | --- |
| CCCC=C(CCC)[C@@H](NC(=O)c1ccccc1)c1ccccc1 | -1.3 (inactive) | -0.905 | -0.639 | -0.832 (inactive) | -0.442 (inactive) | -0.784 (inactive) |
| COC(=O)C[C@H]1O[C@]2(C(=O)N(C)c3ccccc32)[C@@H](C)[C@@H]1[Si](C)(C)c1ccc(OC)cc1 | -0.539 (inactive) | 0.414 | -2.41 | -6.13 (inactive) | 0.463 (inactive) | 0.688 (inactive) |
| O=C1O[C@@H](c2ccccc2)[C@@H](c2ccccc2)N2[C@@H](c3ccccc3OCCO)[C@]3(C(=O)Nc4ccc(C#CC5=CCCCC5)cc43)[C@@H](C(=O)O)[C@H]12 | 0.364 (inactive) | 0.305 | -0.662 | -3.14 (inactive) | -0.379 (inactive) | -0.318 (inactive) |
| COCCOC(=O)N1C(=O)[C@@]2(c3cc(C#CCCO)ccc31)[C@H](c1ccc(O)cc1)N1[C@H](c3ccccc3)[C@H](c3ccccc3)OC(=O)[C@H]1[C@@H]2C(=O)Nc1nc2ccccc2s1 | 0.449 (inactive) | 0.635 | -1.04 | -1.98 (inactive) | -0.534 (inactive) | -0.733 (inactive) |
| C=CC[C@]1(C(N)=O)N=C(c2ccc(OCCCO)cc2)O[C@H]1c1ccccc1CN=[N+]=[N-] | 0.914 (inactive) | -0.313 | -2.04 | -2.82 (inactive) | -0.273 (inactive) | 0.168 (inactive) |
| COC(=O)Cn1c(C(=O)N2CCCC2)cc2c1C[C@H]1CN(C(=O)c3ccccc3)[C@@](Cc3ccc(OC)cc3)(C(=O)OC)[C@@H]21 | 0.516 (inactive) | 0.518 | -1.48 | -3.21 (inactive) | 0.847 (inactive) | 0.487 (inactive) |
| O=C1c2ccccc2[C@@]2(Cc3ccccc3N(CC(F)(F)F)C2=O)[C@H](c2ccc(CO)cc2)N1C1CCCCC1 | 0.586 (inactive) | 0.536 | -0.361 | 0.601 (inactive) | -0.202 (inactive) | -0.26 (inactive) |
| O=C(NCc1ccccc1)[C@@]1(Cc2ccccc2)COC(c2ccc(OCCCO)cc2)=N1 | 0.489 (inactive) | 0.75 | -2.15 | -4.9 (inactive) | -0.583 (inactive) | -0.649 (inactive) |
| CCCNC(=O)[C@@]1(Sc2ccc(C)cc2)CC(=O)N(Cc2ccccc2Cl)[C@@H]1c1ccc(CO)cc1 | 0.266 (inactive) | -0.271 | -1.79 | -1.4 (inactive) | -0.423 (inactive) | -0.365 (inactive) |
| CCOC(=O)[C@H]1C/C=C/C[C@H](C(=O)OCC)C(=O)O[C@H]2[C@@H](OC)O[C@H](CO)[C@@H](OC(=O)Nc3ccc(Br)cc3)[C@@H]2OC1=O | 0.709 (inactive) | 0.867 | -1.85 | -0.239 (inactive) | -0.181 (inactive) | -0.26 (inactive) |
| CC(C)[Si](OCCCNS(=O)(=O)c1ccc(Br)cc1)(C(C)C)C(C)C | -0.0972 (inactive) | 0.195 | -1.12 | -0.361 (inactive) | -0.672 (inactive) | -1.01 (inactive) |
